Experimental data as given in PubChem BioAssay AID977606 (Broad Institute, 2014).
Screen size: about 1,500 compounds; about 430 (29%) were called active. The rule behind the calls is not given here. Not all results are given here. Entries that show only a call come without a potency. Potency and affinity values are given separately.

Experiment: glucose-independent GLuc insulin release activation – cell-based, INS-1E, Gaussia luciferase, luminescence, cherry-pick, counter-screen for glucose-dependent insulin secretion activators, dose response (AID 977606)
Settings: INS-1E Gaussia luciferase insulin secretion, no glucose, 100% = twice neutral-control luminescence; series mostly up to 35 µM

| Compound | outcome |
| --- | --- |
| C/C=C/Cn1c(N2CCCCCC2)nc2c1c(=O)[nH]c(=O)n2C | inactive |
| C/C(Cl)=C/CSc1nc2c(c(=O)[nH]c(=O)n2C)n1C(C)C | inactive |
| Cn1c(=O)[nH]c(=O)c2c1nc(NC1CCCC1)n2Cc1ccccc1 | inactive |
| CC(C)CCn1c(N2CCCC2)nc2c1c(=O)[nH]c(=O)n2C | inactive |
| CN(Cc1ccccc1)c1nc2c(c(=O)[nH]c(=O)n2C)n1Cc1ccccc1 | inactive |
| CCCCCCn1c(SCC(C)C)nc2c1c(=O)[nH]c(=O)n2C | inactive |
| CCCN1C[C@@H](C)[C@@H](OC)CN(C)C(=O)c2ccc(NC(=O)c3cccc(F)c3)cc2OC[C@H]1C | inactive |
| O=C(O)C1Cc2c([nH]c3ccccc23)C(c2ccc3c(c2)OCO3)N1 (stereo not given) | inactive |
| COc1cc2c(cc1OC)-c1cc(NCc3ccccn3)nc(=O)n1CC2 | inactive |
| CCOc1ccc(CCNS(=O)(=O)c2cn(C)cn2)cc1OCC | inactive |
| CC(=O)N1CCN(C(=O)COC(=O)c2ccc(S(C)(=O)=O)cc2)CC1 | inactive |
| CC(C)(C)NC(=O)N1c2ccccc2Sc2ccccc21 | inactive |
| CCn1ncc2c1C(=O)NC1c3ccccc3C(=O)N21 (stereo not given) | inactive |
| O=C(NNC(=O)c1cc2cc3ccccc3nc2s1)c1cccc(C(F)(F)F)c1 | inactive |
| Cc1cc(C)cc(C(=O)NC(=S)Nc2ccc(-c3cc4ccccc4oc3=O)cc2)c1 | inactive |
| COc1ccc(-c2nc(CCl)cs2)cc1OC | inactive |
| C=CCn1c(-c2csc(-c3ccc(OC)c(OC)c3)n2)n[nH]c1=S | inactive |
| O=C(c1ccccc1)N(C(=O)c1ccccc1)N1CCCC1 | inactive |
| CN(c1ccc(C(=O)N2CCN(Cc3ccccc3)CC2)cc1)S(=O)(=O)c1ccccc1 | inactive |
| CCCn1nc(NC(=O)c2ccco2)c2cc3ccccc3nc21 | inactive |
| CCn1nc(NC(=O)c2ccco2)c2cc3ccccc3nc21 | inactive |
| O=C1c2cccnc2C(Nc2ccc(F)c(Cl)c2)N1Cc1cccs1 (stereo not given) | inactive |

| Compound | outcome |
| --- | --- |
| CCOc1ccccc1OCCC(=O)NNC(=O)Cn1nc(C)cc1C | inactive |
| CCOc1cc(/C=N/NC(=O)CCn2nnc3ccccc32)ccc1O | inactive |
| N#CCc1nn(-c2ccccc2)c2ncnc(N)c12 | inactive |
| CN(C)CCCN(C(=O)c1ccco1)c1nc2c(F)cccc2s1 | inactive |
| O=C(c1cccnc1)N(Cc1ccccc1)c1ccccc1 | inactive |
| COc1ccc(-c2nc(N3CCC(C)CC3)[nH]c(=O)c2C#N)cc1 | inactive |
| COc1ccc(-c2ccc(SCc3cccnc3)nn2)cc1OC | inactive |
| CC(C)CCN(CC(=O)NCc1ccc(F)cc1)S(=O)(=O)c1ccccc1F | inactive |
| O=C(NN(Cc1ccccc1)Cc1ccccc1)c1ccccc1 | inactive |
| O=C(COC(=O)C1CCC1)NC(=O)c1ccccc1 | inactive |
| O=C(c1ccc2c(c1)OCO2)N1CCN(S(=O)(=O)c2ccccc2)CC1 | inactive |
| O=C(O)c1ccc(S(=O)(=O)NCc2ccc3c(c2)OCO3)cc1 | inactive |
| OC(c1ccc(Cl)cc1)C(CN1CCOCC1)c1ccccc1 (stereo not given) | inactive |
| CC(C)OCC(O)CN1CCC(Cc2ccccc2)CC1 (stereo not given) | inactive |
| COC(=O)CN(c1cccc(C)c1)S(=O)(=O)c1ccccc1 | inactive |
| COCCNC(=O)c1ccc(N(C)S(=O)(=O)c2ccc(OC)c(OC)c2)cc1 | inactive |
| CCOc1ccc(-c2nc(CSc3nnc(N)s3)cs2)cc1OC | inactive |
| C=CCNC(=O)COc1coc(CN2CCN(C(=O)c3ccco3)CC2)cc1=O | inactive |
| C=C[C@@]1(C)CC(=O)[C@]2(O)[C@@]3(C)[C@@H](O)CCC(C)(C)[C@@H]3[C@H](O)[C@H](OC(C)=O)[C@@]2(C)O1 | inactive |
| Nc1nc(N)nc(-c2ccc(Cl)cc2)n1 | inactive |
| Cc1cccc(-c2cc3nc4c(c(N5CCCC(O)C5)n3n2)CCC4)c1 (stereo not given) | inactive |
| C=C1[C@@H](O)[C@H](CC(C)C)N(Cc2ccccc2Br)S1(=O)=O | inactive |

| Compound | outcome |
| --- | --- |
| CCn1nnc(NC(=O)c2sc3ccccc3c2Cl)n1 | inactive |
| Cc1c(NC(=S)NC(=O)c2sc3ccccc3c2Cl)cccc1C(=O)O | inactive |
| Fc1ccc(-c2csc3nnc(SCc4cccnc4)n23)cc1 | inactive |
| CC(C)(C)OC(=O)N1CCCN(C(=O)c2ccc(Cl)cc2)CC1 | inactive |
| COc1nc(Nc2ccccc2)nc(OC)n1 | inactive |
| CC1(C)N=C(c2ccccc2)C(c2ccccc2)=N1 | inactive |
| COc1ccc2nc3ccccc3nc2c1NC(=O)c1ccc(Cl)cc1 | inactive |
| Cc1c(C)n(CCCN(C)C)c2ncnc(Nc3ccccc3)c12 | inactive |
| COc1ccc(C)c(-n2c(=O)n(Cc3ccccc3)c(=O)c3[nH]cnc32)c1 | inactive |
| COc1ccc(CCn2nnc(-c3ccc(NC(C)=O)c(Cl)c3)n2)cc1 | inactive |
| Cc1ccc(OCC(=O)NC(C)c2ccccc2)cc1 (stereo not given) | inactive |
| NC(=O)COC(=O)c1ccccc1Oc1ccccc1 | inactive |
| Fc1ccc(-c2cc(C(F)(F)F)nc(-n3cncn3)n2)cc1 | inactive |
| CCOC(=O)c1cnc2c(cnn2C)c1Oc1ccc(OC)cc1 | inactive |
| CCOC(=O)Nc1ccc2c(c1)Sc1ccccc1N2C(=O)CCN1CCOCC1 | inactive |
| CCNc1nc(CC)nc2c1oc1ccccc12 | inactive |
| COCCn1c(-c2ccc3ccccc3c2)nc2c1c(=O)[nH]c(=O)n2CC(C)C | inactive |
| CCCCn1c(-c2ccncc2)nc2c1c(=O)[nH]c(=O)n2CC(C)C | inactive |
| Cc1cc(S(=O)(=O)NCc2cccnc2)ccc1F | inactive |
| Cc1cccn2cc(CCNS(=O)(=O)c3cccs3)nc12 | inactive |
| COc1cc2ccc(C(C)=NNC(N)=S)cc2cc1OC | inactive |
| O=C(Nc1ccnn1C1CCN(C2CCC2)CC1)c1ccccc1Cl | inactive |

| Compound | outcome |
| --- | --- |
| CC1Cc2ccccc2N1C(=S)NC(=O)c1cccc(Br)c1 (stereo not given) | inactive |
| O=S(=O)(NCC1CCCO1)c1ccc(Cl)nc1 (stereo not given) | inactive |
| CC(C)CC(=O)Nc1c2c(nn1-c1ccc(F)cc1)CS(=O)(=O)C2 | inactive |
| Cc1ccccc1-n1nc2c(c1NC(=O)c1cc3ccccc3oc1=O)CS(=O)(=O)C2 | inactive |
| O=C1N(c2ccccc2)c2ccccc2[C@]12C[C@H](O)CO2 | inactive |
| CC(C(=O)Nc1ccc2[nH]c(=O)[nH]c2c1)N1CCN(Cc2ccc3c(c2)OCO3)CC1 (stereo not given) | inactive |
| O=C(c1ccco1)N1CCN(C2CN(Cc3ccccc3)S(=O)(=O)C2)CC1 (stereo not given) | inactive |
| COc1ccc(-c2nnc3sc(-c4ccco4)nn23)cc1OC | inactive |
| COc1ccc(-c2nc(C(=O)O)cs2)cc1OC | inactive |
| COc1ccc(-c2ccncc2)cc1OC | inactive |
| COc1ccc(-c2nnn(Cc3nc(N)nc(N4CCOCC4)n3)n2)cc1OC | inactive |
| Cc1ccc2nc(N3CCN(C(=O)CCCC(=O)O)CC3)nc(-c3ccccc3)c2c1 | inactive |
| COc1ccc(-c2cc(-c3ccco3)[nH]c(=O)c2C#N)cc1OC | inactive |
| CC(C)C(C(=O)NCc1ccco1)N(CC1CCCO1)C(=O)CNS(=O)(=O)c1ccc(F)cc1 (stereo not given) | inactive |
| COc1cccc(-n2c(=O)n(Cc3ccccc3)c(=O)c3[nH]cnc32)c1C | inactive |
| CCOc1nc(NC(=O)NS(=O)(=O)c2cccc(Cl)c2)nc(-c2ccccc2)n1 | inactive |
| COc1ccccc1-n1cnc2sc(C)c(C)c2c1=O | inactive |
| CCCCNC(=O)O[C@H]1C[C@@H]2CCN3C(=O)CCC[C@H]([C@H]1CC)[C@H]23 | inactive |
| COc1ccc(CCNS(=O)(=O)c2cccc(C)c2)cc1OC | inactive |
| CCNC(=O)C1(C)CCCN1Cc1cccc(C(F)(F)F)c1 (stereo not given) | inactive |
| O=C(c1ccccc1F)N1CCCC(N2CCN(Cc3ccc4c(c3)OCO4)CC2)C1 (stereo not given) | inactive |
| CCN(CC)CCCN=C1N[C@@H](c2ccccc2)C(C(=O)OC)=C(C)N1CC | inactive |

| Compound | outcome |
| --- | --- |
| COc1ccc(S(=O)(=O)N(C)c2ccc(C(=O)N3CCCC3)cc2)cc1OC | inactive |
| CCN(CC)C(=O)c1ccccc1NS(=O)(=O)c1ccc(C)cc1 | inactive |
| CCN(CCC(=O)O)c1ccccc1 | inactive |
| CCCCC(=O)N(C)c1c(CC)nc2c(OCc3ccc(C(F)(F)F)cc3)cccn12 | inactive |
| C=C(C)n1c(=O)n(Cc2ccccc2C)c2ccccc21 | inactive |
| CCOC(=O)N1CCN(S(=O)(=O)N2CCCC(C(=O)NCc3cc(OC)ccc3OC)C2)CC1 (stereo not given) | inactive |
| COc1cc(C(F)(F)F)c(C(=O)NCc2cccc(Cl)c2)cn1 | inactive |
| CCCNC(=O)C1(C)CCN(C(=O)c2cccc(C(F)(F)F)c2)C1 (stereo not given) | inactive |
| CCn1cc(S(=O)(=O)NCCc2ccc(OC)c(OC)c2)cn1 | inactive |
| O=C(Nc1nnc(-c2ccc(Cl)cc2)o1)NC1CCCCC1 | inactive |
| COc1cc2cnc(-c3ccsc3)cc2cc1OC | inactive |
| CCOC(=O)C1CCCN(C(=O)c2cccnc2Oc2ccccc2)CC1 (stereo not given) | inactive |
| CCOC(=O)c1ccc(S(=O)(=O)N2CCC(C(=O)Nc3nnc(C)o3)CC2)cc1 | inactive |
| CCc1cccc(NC(=O)C2CCCN2S(=O)(=O)c2ccc3c(c2)n(C)c(=O)c(=O)n3C)c1 (stereo not given) | inactive |
| Cc1cccc(C)c1OCCCn1ccnc1 | inactive |
| CCSc1ncnc2sc3c(c12)CCC3 | inactive |
| O=C1c2cccnc2C(Nc2cccc(F)c2)N1Cc1ccco1 (stereo not given) | inactive |
| C[C@@H]1CN([C@H](C)CO)C(=O)CCCn2nncc2CO[C@H]1CN(C)C(=O)Nc1ccnc(N2CCOCC2)c1 | inactive |
| CCOc1ccc(Nc2oc(-c3cccc(Cl)c3)nc2C#N)cc1 | inactive |
| Cc1ccc(-c2nc(C#N)c(NCC3CCCO3)o2)cc1 (stereo not given) | inactive |
| CN1CCN(C(=O)c2cccc(-c3cnc4cnc(-c5ccccc5Oc5ccccc5)cn34)c2)CC1 | inactive |
| N#Cc1ccc(-c2ccc3c(c2)[C@@H]2[C@@H](CCN2C(=O)C2CCCC2)[C@@H](CO)N3)cc1 | inactive |
